Bioassay records as filed in PubChem BioAssay.
ALDH1A1 inh – inhibitors of human aldehyde dehydrogenase 1A1; Purified ALDH1A1, NADH fluorescence, propionaldehyde substrate; Potency, µM (top dose mostly 75.3 µM), hits mostly inhibitors; 7.3% of 220,000 active
Tau fluor cs – counter-screen for tau fibril formation inhibitors; tau K18 P301L Alexa594 fluorescence, heparin fibrillization; Potency, µM (titrated, usually from 57.7 µM); 0.93% of 280,000 active; AID 1463; active means well fitted curve in the direction sought with a large enough effect; inconclusive means small, poorly fitted or top-dose-only effect, or another doubt; inactive means no such curve, though single readings can be large; an effect the other way counts as inactive or inconclusive; further: nearly all actives have a fitted effect of over 55% in size
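Human tau K18 P301L (15 uM unlabeled, 0.24 uM Alexa 594-labeled) in 100 mM sodium acetate pH 7 with 20 uM heparin, 6 hr at 37 C. ThT 30 uM added, 1 hr ambient; Alexa 594 FP and total fluorescence read at 555/632 nm.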
HPGD inh – blocks human HPGD enzyme activity | purified HPGD, NADH fluorescence kinetic, PGE2 substrate | AID 894 | Potency, µM, actives largely listed as inhibitors | 4.3% of 150,000 active | P15428
Target sequence (P15428 whole entry, looked up): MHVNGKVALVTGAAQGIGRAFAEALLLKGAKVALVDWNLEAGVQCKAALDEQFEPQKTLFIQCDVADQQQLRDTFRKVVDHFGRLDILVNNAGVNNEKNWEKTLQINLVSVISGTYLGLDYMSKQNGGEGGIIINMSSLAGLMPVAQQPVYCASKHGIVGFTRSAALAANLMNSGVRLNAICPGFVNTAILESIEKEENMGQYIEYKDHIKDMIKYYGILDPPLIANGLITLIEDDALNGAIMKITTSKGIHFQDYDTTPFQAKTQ
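20 nM HPGD preincubated 15 min at room temperature with compound in 50 mM Tris-HCl pH 8, 0.01% Tween 20. Started with 1 mM NAD+ and 30 uM prostaglandin E2; NADH fluorescence (360/450 nm) read 5 times over 30-s intervals, last minus first.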
Tau fibril FP – tau fibrillization inhibition (FP); Potency, µM (top dose mostly 57.7 µM), hits mostly inhibitors; 0.39% of 280,000 active; K18 P301L tau heparin fibrillization, Alexa594 FP, 6 h; active means well fitted curve in the direction sought with a large enough effect; inconclusive means small, poorly fitted or top-dose-only effect, or another doubt; inactive means no such curve, though single readings can be large; an effect the other way counts as inactive or inconclusive; further: nearly all actives have a fitted effect of over 55% in size
Target sequence (P10636 561-689 P618L limits assumed): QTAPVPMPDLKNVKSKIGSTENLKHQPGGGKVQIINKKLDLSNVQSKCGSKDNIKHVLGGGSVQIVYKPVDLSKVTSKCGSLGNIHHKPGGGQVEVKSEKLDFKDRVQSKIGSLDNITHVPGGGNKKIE
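Steps: dispense K18 P301L tau (15 uM plus 0.24 uM Alexa 594 tracer, final) in pH 7 sodium acetate; add compound; add heparin (20 uM final); incubate 6 hr, 37 C; add ThT (30 uM final); after 1 hr ambient, read FP.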
Tau ThT inhib – inhibitors of human tau fibril formation, thioflavin T binding. P10636. recombinant tau K18 P301L (four-repeat tau fragment), heparin-induced fibrillization, ThT fluorescence. Potency, µM (doses to about 57.4 µM), usual class: inhibitors. 2.1% of 270,000 active; active means well fitted curve in the direction sought with a large enough effect; inconclusive means small, poorly fitted or top-dose-only effect, or another doubt; inactive means no such curve, though single readings can be large; an effect the other way counts as inactive or inconclusive; further: nearly all actives have a fitted effect of over 55% in size
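In this qHTS, human K18 P301L tau is incubated with compound and heparin for 6 hr at 37 C, and Thioflavin T fluorescence then reports fibril load.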
JMJD2E inh – JMJD2E (human) inhibition; AID 2147; 1.6% of 230,000 active; Potency, µM (doses to about 57.1 µM), usual class: inhibitors; JMJD2E catalytic domain, FDH-coupled NADH fluorescence (FDH is formaldehyde dehydrogenase); further: nearly all actives have a fitted effect of over 50% in size
Target sequence (B2RXH2 1-337 limits assumed): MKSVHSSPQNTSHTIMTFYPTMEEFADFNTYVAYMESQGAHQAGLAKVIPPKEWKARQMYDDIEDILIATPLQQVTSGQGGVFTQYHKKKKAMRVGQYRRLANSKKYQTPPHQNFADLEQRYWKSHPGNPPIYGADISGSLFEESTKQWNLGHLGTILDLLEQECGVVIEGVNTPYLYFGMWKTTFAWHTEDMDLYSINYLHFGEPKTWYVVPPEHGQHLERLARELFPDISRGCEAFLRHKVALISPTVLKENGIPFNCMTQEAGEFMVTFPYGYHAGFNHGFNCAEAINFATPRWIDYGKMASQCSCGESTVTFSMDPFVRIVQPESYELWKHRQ
Large screens that a line does not name were inactive; [ ] = another dose, or the depositor's remark. Only some compounds are listed: those with a hit (about 9.9% of all), similar ones and a draw of the others. Unless noted, the call rests on the fitted dose curve; in most records, active means well fitted inhibition curve with a large enough effect (not every such curve was filed as active); inconclusive means small, poorly fitted or top-dose-only effect, or another doubt; inactive means no such curve, though single readings can be large or run the other way.

O=C(COC(=O)CNS(=O)(=O)c1ccc2ccccc2c1)Nc1ccc2c(c1)OCO2	none
Cc1ccc(C2C(C=Nc3c(C)n(C)n(-c4ccccc4)c3=O)=C(c3ccccc3)Oc3ccccc32)cc1 (centres undefined)	none
CCC(=O)NCc1ccc2[nH]c(C)cc2c1	none (no result: HPGD inh)
Cc1cc(C=C2C(=O)c3ccccc3C2=O)c(C)n1-c1ccccc1	ALDH1A1 inh 16µM, Tau ThT inhib inconclusive
Cc1ccc(S(=O)(=O)/C(C#N)=C/c2c(N3CCCCC3)nc3ccccn3c2=O)cc1	Tau fluor cs inconclusive (no result: ALDH1A1 inh, HPGD inh)
C[n+]1ccc(C(=O)N/N=C/c2ccco2)cc1	none
COCCNC(=O)c1ccc(C)cc1C	none (no result: HPGD inh)
COc1ccc2nc(NC(=O)Cc3cccs3)sc2c1	none
Cn1c(-c2ccccc2)c(O)c(=O)c2ccccc21	none (no result: HPGD inh, JMJD2E inh)
Cc1ccccc1C(=O)NNC(=O)/C=C\C(=O)O	none (no result: ALDH1A1 inh, HPGD inh)
COc1ccc(Cl)cc1Nc1cc(C)nc2nc(C)nn12	HPGD inh 3.5µM
CC(C)(C)c1cnnn1-c1ccc(-c2csc(N)n2)cc1	ALDH1A1 inh 18µM
Cc1ccc(-c2nc3ccccc3c(=O)n2NC(=S)N(C)C)cc1	ALDH1A1 inh inconclusive, HPGD inh 28µM
S=C1NC(c2ccccc2)=CC(c2ccccc2)N1 (centres undefined)	ALDH1A1 inh 0.891µM (no result: HPGD inh)
O=C1c2cccc3cccc(c23)C(=O)N1c1ccncc1	ALDH1A1 inh inconclusive, HPGD inh inconclusive, JMJD2E inh inconclusive
O=C(CCCn1c(SCC(=O)NCC2CCCO2)nc2ccccc2c1=O)NCc1ccccc1 (centres undefined)	none
O=C1c2ccccc2-c2onc3c(N4CCN(C5CCCCC5)CC4)cc(NCCO)c1c23	Tau fluor cs inconclusive, Tau ThT inhib 7.08µM (no result: ALDH1A1 inh, HPGD inh, JMJD2E inh)
O=C1CC2(CCCC2)CC(=O)N1CCCCNC[C@H]1COc2ccccc2O1	ALDH1A1 inh 10µM
CC1CCCN(C(=O)c2ccc(CNc3c(N4CCCCC4)c(=O)c3=O)cc2)C1 (centres undefined)	ALDH1A1 inh inconclusive, HPGD inh 0.28µM
Cc1cccc(N2C(=O)C(CC(=O)Nc3ccccc3)N(C3CCCCC3)C2=O)c1 (centres undefined)	none (no result: ALDH1A1 inh, HPGD inh, JMJD2E inh)
CCC/C=C(\CCC)C(NS(=O)(=O)CC12CCC(CC1=O)C2(C)C)c1ccc(C(=O)OC)cc1 (centres undefined)	ALDH1A1 inh 10µM, HPGD inh 22µM, Tau ThT inhib inconclusive
CCOC(=O)C(=CNc1ccc(C(F)(F)F)cc1)C(=O)OCC	none (no result: ALDH1A1 inh, HPGD inh)
Cc1cc(C)c(Nc2cc(S(=O)(=O)O)c(N)c3c2C(=O)c2ccccc2C3=O)c(C)c1	ALDH1A1 inh 25.1µM, Tau fluor cs 7.08µM[quencher], HPGD inh inconclusive, Tau fibril FP 20µM, Tau ThT inhib 7.94µM
CC(C)CNS(=O)(=O)c1ccc2c(c1)OCCO2	HPGD inh 32µM
O=C(c1ccc(Cl)cc1[N+](=O)[O-])N1CCc2ccccc2C1	none (no result: HPGD inh)
O=C(O)CC1S/C(=N/N=C/C=C/c2ccccc2[N+](=O)[O-])NC1=O (centres undefined)	JMJD2E inh inconclusive
CCOc1ccc(C2C(C#N)=C(N)SC(N)=C2C#N)cc1OC	ALDH1A1 inh inconclusive, HPGD inh 25µM, Tau ThT inhib inconclusive, JMJD2E inh inconclusive
CCCCCC(O)(CCN1CCCCC1)c1ccc(OCC)cc1 (centres undefined)	ALDH1A1 inh 1.78µM (no result: HPGD inh)
O=C(Nc1ccc(N2C(=O)C3C4C=CC(C4)C3C2=O)cc1)Nc1cccnc1 (centres undefined)	ALDH1A1 inh inconclusive, HPGD inh 18µM
Cc1c(C(=O)OC2CCCC2C)[nH]c2c1C(=O)CCC2 (centres undefined)	ALDH1A1 inh 8.91µM
Cc1ccc(Nc2nc(=O)c3cccnc3s2)cc1	none
COc1ccc(-c2nn(C)c3sc(C(=O)Nc4cc(OC)c(OC)c(OC)c4)cc23)cc1OC	Tau fluor cs 2.5µM[quencher], Tau fibril FP inconclusive, Tau ThT inhib inconclusive (no result: ALDH1A1 inh, HPGD inh, JMJD2E inh)
O=C(CSc1nc(-c2cccc(F)c2)[nH]c1-c1ccccc1)Nc1ccc2c(c1)OCCO2	Tau fluor cs 11µM[quencher], Tau fibril FP inconclusive, Tau ThT inhib inconclusive (no result: ALDH1A1 inh, HPGD inh, JMJD2E inh)
COc1cc(/C=N\Nc2ccc([N+](=O)[O-])cc2)ccc1OCC(=O)Nc1ccc(C)c(C)c1	Tau fluor cs 7.1µM[quencher], Tau ThT inhib 1.6µM
COCCCN=Cc1c(C)[nH]n(-c2ccc(Br)cc2Br)c1=O	ALDH1A1 inh inconclusive (no result: HPGD inh)
O=c1c2ccccc2nc(-c2ccccc2)n1CCCn1ccnc1	none
Cc1ccc(Cc2cn3cc(-c4ccccc4)nc3s2)cc1	none (no result: ALDH1A1 inh, HPGD inh, JMJD2E inh)
CCn1c(SCC(=O)N2CCN(c3ccc(F)cc3)CC2)nc2ccccc2c1=O	ALDH1A1 inh 25µM
Cc1ccc(CNS(=O)(=O)c2cc(C(=O)Nc3cccc(C(F)(F)F)c3)ccc2F)cc1	Tau fluor cs inconclusive, Tau fibril FP 14µM (no result: ALDH1A1 inh, HPGD inh, JMJD2E inh)
Cc1cc(C)nc(N(C#N)Cc2ccccc2C)n1	none (no result: HPGD inh)
Cc1ccc(NC(=S)NCC23C=CC(O2)C2C(=O)N(c4ccc(C)cc4)C(=O)C23)cc1 (centres undefined)	ALDH1A1 inh 1.3µM, HPGD inh inconclusive
CCOc1ccc(C2C(C#N)=C(N)SC(N)=C2C#N)cc1OCC	ALDH1A1 inh inconclusive, Tau fluor cs inconclusive, HPGD inh 22µM, Tau ThT inhib inconclusive
COc1ccc(C(C)=O)cc1COC(=O)CNC(=O)c1ccccc1F	ALDH1A1 inh 7.1µM, HPGD inh inconclusive
COc1cc(C)ccc1OCCCn1c(-c2ccc(Cl)cc2)nc2ccccc2c1=O	none (no result: ALDH1A1 inh, HPGD inh, JMJD2E inh)
O=C(O)c1cccc(CN2C(=O)SC(Nc3ccccc3)C2=O)c1 (centres undefined)	ALDH1A1 inh 7.08µM, Tau ThT inhib inconclusive
COc1ccc(/C=N/NC(=O)CCSc2nc3ccccc3s2)cc1	Tau fluor cs inconclusive
NC(=O)c1cc[n+](CC2=C(C(=O)O)N3C(=O)C(NC(=O)C(c4ccccc4)S(=O)(=O)[O-])C3SC2)cc1 (centres undefined)	ALDH1A1 inh inconclusive, HPGD inh 32µM, Tau fibril FP inconclusive, Tau ThT inhib inconclusive, JMJD2E inh inconclusive
CCC(CC)=NNc1ccc(S(N)(=O)=O)cc1[N+](=O)[O-]	Tau ThT inhib inconclusive (no result: ALDH1A1 inh, HPGD inh)
Cc1ccc(CN2CCN(CC(=O)NCc3ccccc3Cl)C2=O)cc1	none (no result: ALDH1A1 inh, HPGD inh, JMJD2E inh)
O=C(c1ccccc1[N+](=O)[O-])N1CCc2ccccc2C1	HPGD inh 12.6µM
COCCn1c(NC(=S)NC(=O)C23CC4CC(CC(C4)C2)C3)cc(=O)[nH]c1=O	none (no result: ALDH1A1 inh, HPGD inh)
O=C(Oc1cccccc1=O)c1ccccc1	Tau ThT inhib inconclusive (no result: HPGD inh)
